High-throughput results (PubChem BioAssay)
LmPK inh = LmPK (Leishmania mexicana) enzyme inhibition; purified LmPK, Kinase-Glo ATP luminescence, 1 h; hit rate 0.37% among 290,000; Potency, µM (titrated, usually from 57.5 µM), usual class: inhibitors
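0.1 nM LmPK, 0.5 mM PEP, 0.1 mM ADP; 50 mM imidazole pH 7.2, 7 mM MgCl2, 50 mM KCl; 1 h RT. Kinase-Glo luminescence readout, normalized to no-enzyme (full inhibition) and uninhibited wells.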
FBPA Giardia inh = inhibitors of Giardia lamblia fructose-1,6-bisphosphate aldolase. Potency, µM (highest dose often 59.6 µM), actives largely listed as inhibitors. hit rate 0.71% among 290,000. A8B2U2. purified Giardia FBPA; also: nearly all actives have a fitted effect of over 55% in size
Target sequence (A8B2U2 whole entry, looked up): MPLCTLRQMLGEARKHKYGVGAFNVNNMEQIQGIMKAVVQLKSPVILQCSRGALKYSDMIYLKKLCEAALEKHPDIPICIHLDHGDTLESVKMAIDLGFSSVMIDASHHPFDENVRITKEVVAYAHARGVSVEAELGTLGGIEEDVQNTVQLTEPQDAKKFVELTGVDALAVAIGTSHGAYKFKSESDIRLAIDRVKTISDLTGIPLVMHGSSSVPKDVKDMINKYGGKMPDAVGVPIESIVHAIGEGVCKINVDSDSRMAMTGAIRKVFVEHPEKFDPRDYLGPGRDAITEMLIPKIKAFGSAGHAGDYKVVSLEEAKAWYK
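40 nM FBPA preincubated 10 min at RT with compound (up to 57.5 uM final), then substrate plus GAPDH/TPI/NAD/arsenate coupling and diaphorase/resazurin added. Fluorescence read after 20 min at RT, 525/598 nm.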
Sm TGR inh = blocks Schistosoma mansoni thioredoxin glutathione reductase; Q962Y6; purified TGR, DTNB reduction, TNB absorbance 405 nm; Potency, µM (series often up to 114 µM), hits mostly inhibitors; hit rate 3% among 360,000; AID 485364; also: nearly all actives have a fitted effect of over 60% in size
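Kinetic colorimetric format: TGR-catalysed, NADPH-driven DTNB reduction monitored via TNB absorbance. Enzyme dispensed at 20 nM; compound exposure 15 min at room temperature before reaction start.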
Tb PYK inh = T. brucei pyruvate kinase inhibition. Q57TT1. TbPYK enzyme, Kinase-Glo Plus ATP luminescence, 45 min. Potency, µM (titrated, usually from 76.8 µM), actives largely listed as inhibitors. hit rate 0.12% among 410,000. AID 624173; also: nearly all actives have a fitted effect of over 50% in size
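T. brucei PYK with substrate was exposed to pin-transferred compounds across a concentration series, then started with 130 uM ADP (final). After 45 min at room temperature, Kinase-Glo Plus luminescence was read, normalized and curve-fitted.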
Shiga toxin inh = Shiga toxin inhibition; inhibition, % at 38.7 µM; hit rate 9.2% among 290,000; Vero cells, Shiga toxin protein synthesis inhibition reporter; in the data active = inhibition mostly above about 28%, no sharp cut-off; inactive = mostly below about 43%
Cycloheximide cs = counter-screen hit for Shiga toxin inhibitors, cycloheximide; hit rate 12% among 300,000; AID 2314; cell reporter, cycloheximide protein synthesis inhibition counterscreen; max response, %; in the data active = max response mostly above about 13%, no sharp cut-off; inactive = mostly below about 14%; also: read at 38.3 µM for the half of the compounds with a filed dose
Hits are given with their value; – = inactive; ? = inconclusive; · = not tested or not shown; [ ] = dose if it differs, or a comment. Many of the other results were omitted from the sample, so hits are more common in it than they were. Unless noted, calls follow the shape of the dose curve; as a rule, active = well fitted curve in the direction sought with a large enough effect; inconclusive = small, poorly fitted or top-dose-only effect, or another doubt; inactive = no such curve, though single readings can be large; an effect the other way counts as inactive or inconclusive.

SMILES	LmPK inh	FBPA Giardia inh	Sm TGR inh	Tb PYK inh	Shiga toxin inh	Cycloheximide cs
CCc1ccc(CN/C=C/C(=O)c2ccc(Br)cc2)cc1	–	–	–	–	–	–
Cc1ccccc1N=C1NN=C(c2ccccc2F)CS1	–	–	–	–	37	49
Cn1cc([N+](=O)[O-])c(C(=O)Nc2ccc3nc(-c4ccccc4)[nH]c3c2)n1	–	–	–	–	47	42
O=C(N/N=C/c1ccc(Br)cc1)c1ccc(NC(=O)c2ccccc2)cc1	·	·	·	–	·	·
CNC1=C(N(C(C)=O)c2ccc(Br)cc2)C(=O)c2ccccc2C1=O	–	?	–	–	–	–
COc1ccc(N=Cc2ccc(CNS(=O)(=O)c3ccc(Cl)cc3)o2)cc1	–	–	–	–	–	–
C=C1C(=O)O[C@@H]2[C@H]1[C@@H](OC(=O)/C(C)=C/C)C/C(C)=C\C(=O)/C=C(\C)[C@@H]2O	–	–	5.62µM	–	50.6	28.5
Cc1ccc(C2=NN(CCC(=O)NCc3ccc4c(c3)OCO4)C(=O)CC2)cc1	–	–	–	–	–	20
O=C(CSCSCC(=O)Nc1ccc2c(c1)OCO2)Nc1ccc2c(c1)OCO2	–	–	–	–	–	–
Cc1nn(-c2ccccc2)c(Cl)c1/C=N/NC(=O)CNC(=O)c1ccccc1Cl	–	–	–	–	–	18
Cc1ccc(CNC(=O)c2nnn(-c3cccc(C)c3)c2N)cc1	–	–	–	–	–	–
O=C1C(C2=C(O)c3ccccc3C2=O)=Nc2ccccc21	18µM	–	?	?	65	25
Cn1c(=O)c(C(=O)CN2CCCCCC2)c(N)n(Cc2ccccc2)c1=O	–	–	35.5µM	–	–	–
C/C(=N/OC(=O)c1ccccc1Br)c1ccc(C)cc1	–	–	–	–	139	66
Cc1ccc(Nc2c3c(nc4nncn24)CCC3)c(C)c1	·	·	–	–	·	·
C/C(=N\Nc1ccc(C(=O)O)cc1)c1ccc(S(=O)(=O)NCc2ccco2)cc1	–	–	–	–	77	45
COc1ccc(CNC(=O)c2oc3c(c2C)-c2nn(Cc4ccc(Cl)cc4)cc2CC3)cc1	·	·	–	–	·	·
c1ccc(COc2ccc(OCCCN3CCCCC3)cc2)cc1	–	–	–	–	53	32
COc1ccc(C(O)P(=O)(OC(C)C)OC(C)C)c(OC)c1 (centres undefined)	–	–	–	–	–	–
CC(C)CN1CC2(CCN(S(=O)(=O)c3ccccc3)CC2)C1	·	–	·	–	·	·
CCOc1cc(C2NN=C(c3ccccc3)S2)ccc1OCc1ccc(F)cc1 (centres undefined)	–	–	–	–	112	43
CO[C@H]1C[C@@H]2CC[C@@H](C)[C@@](O)(O2)C(=O)C(=O)N2CCCC[C@H]2C(=O)O[C@H]([C@H](C)C[C@@H]2CC[C@@H](O)[C@H](OC)C2)CC(=O)[C@H](C)C=C(C)[C@@H](O)[C@@H](OC)C(=O)[C@H](C)C[C@H](C)C=CC=CC=C1C	–	–	14µM	·	–	–
CC(C)CN=c1cc(-c2ccccc2)oc2ccc(Cl)cc12	–	–	–	–	–	35
Cc1cc(C(=O)O)ccc1-c1ccc(/C=C2\NC(=O)N(Cc3ccccc3Cl)C2=O)o1	–	?	50µM	–	–	–
COc1cccc(NC(=O)C2CCN(C(=O)[C@@H]3Cc4ccccc4CN3C(=O)OC(C)(C)C)CC2)c1	–	·	–	–	–	–
SMILES	LmPK inh	FBPA Giardia inh	Sm TGR inh	Tb PYK inh	Shiga toxin inh	Cycloheximide cs
O=C(Nc1cnc2ccccc2c1)N1CCCCC1	–	–	–	–	81.7	50.7
CCc1ccc(NC(=O)c2sc3nc(C)cc(C)c3c2NC(=O)c2ccccc2OC)cc1	·	·	–	–	·	·
COc1cccc(NC(=O)C2CCN(c3nnc(C)c4c(C)n(-c5ccccc5)nc34)CC2)c1	·	·	–	–	·	·
O=C1NC(c2cc(Cl)cc([N+](=O)[O-])c2O)Nc2ccccc21 (centres undefined)	–	–	–	–	–	–
O=C(Nc1ccc(Oc2ccc3ccccc3c2)cc1)c1ccco1	–	–	–	–	–	–
O=C(O)c1cccc(Nc2ncnc3ccc(Br)cc23)c1	–	–	–	–	42.9	24.9
CCCCc1ccc(-n2nc3cc(C)c(NC(=O)c4ccc(C#N)cc4F)cc3n2)cc1	·	·	–	–	·	·
COc1ccc(-c2cc(C(=O)NC3CCCC3)no2)cc1	–	–	–	–	93.4	18.1
CC(=O)N1CCC(N(Cc2ccco2)C(=O)Nc2cccc(C)c2)CC1	·	·	–	–	·	·
Fc1ccc(-c2cc3nc4c(c(N5CCOCC5)n3n2)CCCC4)cc1	–	–	–	–	95	29
CC1CCN(CCOc2ccc(OCc3ccccc3)cc2)CC1	–	–	–	–	54	39
CCCn1c(=O)c(C(=O)N/N=C/c2ccc(F)cc2)c(O)c2ccccc21	–	–	–	–	–	–
CCOc1ccccc1NC(=O)NNC(=O)CCc1ccc(OC)cc1	–	–	–	–	–	–
COc1ccc(-c2coc3cc(O)cc(O)c3c2=O)cc1OC	–	–	–	–	56.0	26.7
Cc1ccc(-c2cc(C(=O)N3CCOCC3)c3cc(C)ccc3n2)cc1	–	–	–	–	–	21
O=C(Nc1ccccc1F)C(Cc1ccccc1)N1Cc2ccccc2C1=O (centres undefined)	·	·	–	–	·	·
O=C(Cn1cc(Cl)ccc1=O)c1ccc(Cl)cc1	–	–	–	–	–	16
CCn1c(CN2CCC(C)CC2)nc2cc(NC(=O)COc3ccc([N+](=O)[O-])cc3)ccc21	·	·	–	–	·	·
COc1cccc(N2CCN(C(=O)c3ccc4c(Cl)c5c(nc4c3)CCCC5)CC2)c1	·	·	–	–	·	·
COc1ccccc1NC(=O)CSc1ccc(-c2ccccn2)nn1	–	·	–	–	–	13
COc1ccc(NC(=O)c2sc3nc4c(c(-c5ccc(OC)cc5)c3c2N)C(=O)CC(C)(C)C4)cc1	·	·	–	–	·	·
CCOC(=O)N1CCN(C(=O)COC(=O)c2oc3ccc(OC)cc3c2C)CC1	–	–	–	–	32	16
Cc1nc2c(c(=O)n1CCC1=CCCCC1)c1nc3ccccc3nc1n2/N=C/c1ccco1	–	–	11µM	–	–	–
CC(=O)NC1CC2CCCC(C1)N2C(=O)Nc1c(C)cccc1C (centres undefined)	·	·	·	–	·	·
CCOC(=O)c1ccc(NCc2ccc(N(C)C)cc2)cc1	–	–	–	–	–	–
SMILES	LmPK inh	FBPA Giardia inh	Sm TGR inh	Tb PYK inh	Shiga toxin inh	Cycloheximide cs
CC(=O)N(C)c1ccc(NC(=O)c2ccccc2C(=O)O)cc1	–	–	–	–	–	–
O=C1NN(C(=O)Nc2ccc(Br)cc2)C(c2ccccc2)C1c1ccccc1 (centres undefined)	·	–	·	·	54	–
O=C(CSC1CS(=O)(=O)c2cc([N+](=O)[O-])ccc21)NNC(=O)c1ccccc1 (centres undefined)	–	–	–	–	–	–
Cc1cc(=O)oc2cc(OCC(=O)Nc3nccs3)ccc12	–	–	–	–	74	35
Cc1cccc(-n2cnc3cc(C(=O)N4CCCCC4)ccc32)c1	–	–	–	–	100	41
Clc1ccc(OCCCc2nc(-c3ccncc3)no2)c(Cl)c1	–	–	–	–	–	–
